The list is not random: actives were taken first. Their share in the collection is about 13%.
Pf growth 48h: P. falciparum growth inhibition at 48 hours (one generation); Potency, µM (titrated, usually from 28.7 µM), most hits filed as inhibitors; actives 5.9% (n = 310,000); P. falciparum luciferase growth in erythrocytes, 48 h
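Cell-based growth assay: transgenic P. falciparum expressing firefly luciferase, cultured in red cells within RPMI 1640 containing 0.5% w/v Albumax, 24 mM bicarbonate and gentamycin. A drop in luciferase activity indicates inhibition.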
HCV inh: HCV inhibition; Huh7.5.1 HCVcc-Cre infection, luciferase reporter, 44 h; Potency, µM (top dose mostly 41.8 µM), most hits filed as inhibitors; actives 3.4% (n = 340,000); AID 651820
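A cell-based infection assay in which seeded cells (1,000 per well) receive test compound after 4 h, are inoculated with HCVcc-Cre at approximately 0.5 moi, and are incubated 44 h before luminescence detection.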
HCMV antiviral: inhibitors of human cytomegalovirus | HFF cells, HCMV-luciferase reporter, 72 h; stronger effect = lower value | actives 4.5% (n = 410,000) | AID 1259415 | activity change, negative = inhibition, % at 57.5 µM; in the data active means activity change below about -60%; inconclusive means no clear call, values can overlap the other calls; inactive means above about -39%
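After 16 h attachment at 37C, HFF cells received test compound and HCMV-luciferase (1 PFU/cell); reporter luminescence read 72 h later, data normalized against buffer-only and known inhibitor Salinomycin.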
Pf growth 96h: inhibits malaria parasite growth, 96 h; P. falciparum luciferase reporter growth, 96 h; Potency, µM (series often up to 28.7 µM), usual class: inhibitors; actives 6.9% (n = 320,000); AID 504834
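Two parasite generations (96 h, 37 C, 5% CO2) of compound exposure in infected erythrocytes (0.05% parasitemia, 2% hematocrit). Luciferase-reporter P. falciparum; decreased luminescence indicates inhibited growth, aimed at apicoplast-acting delayed death.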
A number is an active result; [ ] = remark or other dose. Unless noted, the call rests on the fitted dose curve; in most records, active means well fitted inhibition curve with a large enough effect; inconclusive means small, poorly fitted or top-dose-only effect, or another doubt; inactive means no such curve, though single readings can be large or run the other way.

Screening COc1ccc(CCNC(=O)C(C)n2nc(C)c3sc4ccccc4c3c2=O)cc1OC (stereo unspecified) returned HCMV antiviral inactive.
Screening CCCS(=O)(=O)c1nc(S(=O)(=O)c2ccc(C)cc2)c(N2CCC(C(N)=O)CC2)s1 returned Pf growth 48h inactive, HCV inh inactive, HCMV antiviral inconclusive and Pf growth 96h 10µM.
For Cc1cc(C)c(NC(=O)CSc2nc(C)cc(C)c2C#N)c(C)c1 the results were HCMV antiviral inactive.
For C/C(Cn1nnc([N+](=O)[O-])n1)=N\NC(=O)c1ccncc1 the results were Pf growth 48h inactive, HCV inh inactive, HCMV antiviral inactive and Pf growth 96h inconclusive.
For COc1ccc(CC(=O)Nc2ccc(-c3nc4ccccc4s3)c(C)c2)cc1OC the results were HCMV antiviral inactive.
Screening COc1ccc(/C=N/NC(=O)c2nn(-c3ccc(Cl)cc3)c(=O)c3c(N)scc23)cc1 returned HCV inh inconclusive, HCMV antiviral inactive and Pf growth 96h 8.28µM.
O=C(CCl)N1N=C(c2ccco2)CC1c1cccs1 (stereo unspecified) was read as Pf growth 48h 11.7µM, HCV inh inconclusive and Pf growth 96h inconclusive.
For CCOC(=O)c1c(C(=O)OCC)c(C)n(Cc2cc(OC)c(OC)c(OC)c2)c1C the results were Pf growth 48h inconclusive, HCV inh inconclusive, HCMV antiviral inactive and Pf growth 96h 12µM.
O=C(Nc1ccccc1)c1cccc(C(=O)Nc2ccccc2)n1 was read as Pf growth 48h inactive, HCV inh inactive, HCMV antiviral inactive and Pf growth 96h inconclusive.
Cc1c(C)n2c(SCC(=O)Nc3cccc4ccccc34)nnc2[nH]c1=O was read as Pf growth 48h 12µM, HCV inh inactive, HCMV antiviral inactive and Pf growth 96h inconclusive.
Screening COc1ccc(C(=O)C2CCCN(Cc3cccn3-c3ccccn3)C2)cc1F (stereo unspecified) returned Pf growth 48h 9.3µM, HCV inh inactive, HCMV antiviral inactive and Pf growth 96h inactive.
CC1(C)CC(=O)C2=C(C1)O[C@@]1(CCCCN3C(=O)c4ccccc4C3=O)Cc3cc(C#N)ccc3C2O1 was read as Pf growth 48h 1.5µM and Pf growth 96h inactive[5.75 µM].
For C/C(Cn1cnc([N+](=O)[O-])n1)=N\NC(=O)c1cccc(F)c1 the results were Pf growth 48h inactive, HCV inh 11.2µM, HCMV antiviral inactive and Pf growth 96h inactive.
For COc1ccc(-n2cc(-c3ccccc3)[n+]3c2CCCCC3)cc1 the results were Pf growth 48h 1µM, HCV inh inconclusive, HCMV antiviral -90 and Pf growth 96h 0.93µM.
`COc1ccc(Oc2ncnc3c2oc2ccccc23)cc1` gave HCMV antiviral inactive.
For Cc1ccc(S(=O)(=O)N2CCC(C(=O)NC3CCCC3)CC2)cc1Cl the results were Pf growth 48h inconclusive, HCV inh inactive, HCMV antiviral inactive and Pf growth 96h 1.31µM.
`Cc1ccc(NC(=O)CCC(=O)N2CCSc3ccccc32)cc1Cl` gave HCMV antiviral inactive.
Screening CC(C)(C)c1ccccc1NC(=S)NCc1ccccc1 returned Pf growth 48h inconclusive, HCV inh inactive, HCMV antiviral -71.7 and Pf growth 96h 13.1µM.
CCCOC(=O)c1ccc(NC(=O)C2CC(=O)N(c3ccc(C)cc3)C2)cc1 (stereo unspecified) was read as HCMV antiviral inactive.
COc1ccc(C(C)=O)cc1COC(=O)c1cnc(Cl)c(Cl)c1 was read as Pf growth 48h inactive, HCV inh 11µM, HCMV antiviral inactive and Pf growth 96h inactive.
`Cc1nnc(SC(=O)N2c3ccccc3Sc3ccccc32)s1` gave Pf growth 48h 10µM, HCV inh inconclusive and HCMV antiviral inconclusive.
Screening Cc1cc(NC(=O)c2cccs2)ncc1NC(=O)c1cccc(F)c1 returned Pf growth 48h inactive, HCV inh inactive, HCMV antiviral inactive and Pf growth 96h 5.2µM.
`C=C1C(=O)OC2C1CCC(C)=C1C(=O)C3OC3(C)C12` (stereo unspecified) gave HCV inh 10µM and HCMV antiviral -78.
`CCn1ccc2cc(S(=O)(=O)N3CCCN(C(=O)Nc4ccccc4C(F)(F)F)CC3)ccc21` gave HCMV antiviral inactive.
For Cc1ccc(NC(=O)CN2C(=O)C(c3ccccc3)=NC2(C)C)cc1C the results were HCMV antiviral inactive.
Cc1ccc(C)c(N2CCN(C(=O)CCc3nnc4n(C)c(=O)c5ccccc5n34)CC2)c1 was read as HCMV antiviral inactive.
For CCOC(=O)c1cn(CC)c2cc(N3CCSCC3)c(F)cc2c1=O the results were Pf growth 48h 0.928µM, HCV inh inactive, HCMV antiviral inactive and Pf growth 96h inactive.
For Cc1ccc(C)c(N2CCN(C(=O)Nc3cn(CC(C)C)c(=O)c4ccccc34)CC2)c1 the results were HCMV antiviral inactive.
CC(C)Oc1cccc(C(=O)C2CCCN(S(C)(=O)=O)C2)c1 (stereo unspecified) was read as Pf growth 48h inactive, HCV inh inactive, HCMV antiviral inactive and Pf growth 96h 3.7µM.
Screening O=S(=O)(NCCNS(=O)(=O)c1ccc(F)cc1)c1ccc(F)cc1 returned Pf growth 48h inactive, HCV inh inactive and HCMV antiviral inactive.
CC1=CC(C)(C)N(S(=O)(=O)c2ccc(C)cc2)c2cc(C)ccc21 was read as HCV inh inconclusive, HCMV antiviral -85 and Pf growth 96h 9.3µM.
Screening COc1cccc(C(C(=O)NC(C)(C)C)N(Cc2ccc(C)cc2)C(=O)CCC(=O)Nc2cc(C)on2)c1OC (stereo unspecified) returned Pf growth 48h inconclusive, HCV inh 11µM, HCMV antiviral inactive and Pf growth 96h inconclusive.
Screening C/C(Cn1nnc([N+](=O)[O-])n1)=N\NC(=O)c1ccccc1Cl returned Pf growth 48h 7.38µM, HCV inh inactive, HCMV antiviral inactive and Pf growth 96h 9.28µM.
Screening Cc1c(CCOC(=O)c2ccccc2)sc[n+]1CC(=O)c1ccc(Br)cc1 returned Pf growth 48h inconclusive, HCV inh inconclusive and Pf growth 96h inactive.
For CCCn1c(=O)c(C(=O)NCCc2ccccc2)c(O)c2ccccc21 the results were Pf growth 48h inactive, HCV inh inactive, HCMV antiviral inactive and Pf growth 96h 15µM.
`O=C(NC1CCCCCC1)C1c2ccccc2C(=O)N1Cc1ccco1` (stereo unspecified) gave Pf growth 48h inactive, HCV inh inactive, HCMV antiviral inactive and Pf growth 96h 1µM.
Screening CCOc1ccc(NC(=O)CC2C(=O)N(c3ccc(F)cc3)C(=O)N2CCc2sccc2C)cc1 (stereo unspecified) returned HCMV antiviral inactive.
For CCCn1c(=O)c(C(=O)NCCc2ccc(OC)cc2)c(O)c2ccccc21 the results were Pf growth 48h inactive, HCV inh 13µM, HCMV antiviral inactive and Pf growth 96h inconclusive.

High-throughput results (PubChem)
